# Active and inactive are the calls of the source. How the source made its calls: active means hit-call score of the fitted dose curve at least 0.9, where 1 is the maximum; inactive means score below 0.9.
# Read-out: Monocyte Chemoattractant Protein-1 (MCP1), CCL2 (gene 6347)
# Assay: BSK_3C_MCP1: BioMAP Diversity Plus: 3C Assay for Monocyte Chemoattractant Protein-1 (MCP1) Biomarker Activity (AID 2283017)
# Conditions: primary human endothelial cells (HUVEC); actives raise or lower the signal
# Method in brief: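 Endothelial cells from human umbilical vein are dosed with chemical, cultured 24 h, then assayed for MCP-1 by ELISA; both increases and decreases are modelled against DMSO controls.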
Structure (SMILES),outcome,AC50
c1ccc2c(c1)c1cccc3ccc4cccc2c4c31,inactive,
Nc1cc([N+](=O)[O-])ccc1Cl,inactive,
Cc1ccc2n[nH]nc2c1,inactive,
O=C(O)c1cn(-c2ccc(F)cc2)c2cc(N3CCNCC3)c(F)cc2c1=O,inactive,
O=C1CCCCCCCCCCCCCCO1,,26.5 µM (active)
CC[Si](OC(C)=O)(OC(C)=O)OC(C)=O,inactive,

# Read-out: Monocyte Chemoattractant Protein-1 (MCP1), CCL2 (gene 6347)
# Assay: BSK_4H_MCP1: BioMAP Diversity Plus: 4H Assay for Monocyte Chemoattractant Protein-1 (MCP1) Biomarker Activity (AID 2283018)
# Conditions: primary human endothelial cells (HUVEC); actives raise or lower the signal
# Method in brief: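 Primary human umbilical vein endothelium is exposed to chemical for 24 h before MCP-1 is assayed by ELISA. Concentration-response fitted bidirectionally relative to DMSO.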
Structure (SMILES),outcome,AC50
c1ccc2c(c1)c1cccc3ccc4cccc2c4c31,inactive,
Nc1cc([N+](=O)[O-])ccc1Cl,inactive,
Cc1ccc2n[nH]nc2c1,inactive,
O=C(O)c1cn(-c2ccc(F)cc2)c2cc(N3CCNCC3)c(F)cc2c1=O,inactive,
O=C1CCCCCCCCCCCCCCO1,,25.4 µM (active)
CC[Si](OC(C)=O)(OC(C)=O)OC(C)=O,inactive,

# Read-out: Human Leukocyte Antigen - DR isotype (HLADR), HLA-DRA (gene 3122)
# Assay: BSK_3C_HLADR: BioMAP Diversity Plus: 3C Assay for Human Leukocyte Antigen - DR isotype (HLADR) Biomarker Activity (AID 2283019);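 on outcome: ELISA of cell-surface HLA-DR on HUVEC 24 h after dosing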
# Conditions: primary human endothelial cells (HUVEC); actives raise or lower the signal
# Method in brief: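 Endothelial cells from human umbilical vein are treated with test chemical; after 24 h, HLA-DR levels are measured by ELISA. Data are fitted in both directions using DMSO as the baseline.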
Structure (SMILES),AC50,outcome
c1ccc2c(c1)c1cccc3ccc4cccc2c4c31,0.206 µM (active),
Nc1cc([N+](=O)[O-])ccc1Cl,,inactive
Cc1ccc2n[nH]nc2c1,,inactive
O=C(O)c1cn(-c2ccc(F)cc2)c2cc(N3CCNCC3)c(F)cc2c1=O,,inactive
O=C1CCCCCCCCCCCCCCO1,20 µM (active),
CC[Si](OC(C)=O)(OC(C)=O)OC(C)=O,,inactive

# Read-out: Interleukin-8 (IL8), CXCL8 (gene 3576)
# Assay: BSK_3C_IL8: BioMAP Diversity Plus: 3C Assay for Interleukin-8 (IL8) Biomarker Activity (AID 2283020)
# Conditions: primary human endothelial cells (HUVEC); actives raise or lower the signal
# Method in brief: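 Using DMSO-treated wells as the baseline, bidirectional curve fitting was applied to ELISA-measured IL-8 from human umbilical vein endothelial cultures sampled 24 h after compound addition.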
Structure (SMILES),outcome,AC50
c1ccc2c(c1)c1cccc3ccc4cccc2c4c31,inactive,
Nc1cc([N+](=O)[O-])ccc1Cl,inactive,
Cc1ccc2n[nH]nc2c1,inactive,
O=C(O)c1cn(-c2ccc(F)cc2)c2cc(N3CCNCC3)c(F)cc2c1=O,inactive,
O=C1CCCCCCCCCCCCCCO1,,33.6 µM (active)
CC[Si](OC(C)=O)(OC(C)=O)OC(C)=O,inactive,

# From PubChem BioAssay (EPA / NIEHS)
